AMA1 RON2 block = qHTS for Inhibitors of AMA1-RON; Towards Development of Antimalarial Drug Lead: Primary Screen | Potency, µM (doses to about 58.2 µM), for inactives: at the highest dose activity change, negative = inhibition, most hits filed as inhibitors | AlphaScreen AMA1-biotinylated RON2 peptide binding | actives 0.2% (n = 360,000);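 further: 0% = vehicle wells and -100% = peptide control; nearly all actives have a fitted effect of over 45% in size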
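AMA1 (3D7) with his tag at 25 nM final met compounds first, then biotinylated RON2 peptide at 25 nM; detection used donor plus acceptor beads, 10 µg/mL apiece, read by AlphaScreen after 30 min at room temperature.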
Pf growth 48h = Primary qHTS for delayed death inhibitors of the malarial parasite plastid, 48 hour incubation; actives 5.9% (n = 310,000); P. falciparum luciferase growth in erythrocytes, 48 h; Potency, µM (doses to about 28.7 µM), without a hit: top-dose activity change, negative = inhibition, hits mostly inhibitors; AID 504832, 2011
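Read-out is firefly luciferase luminescence from an integrated reporter in P. falciparum, so falling signal marks reduced parasite growth. Infected erythrocytes were at 2% hematocrit and 0.1% parasitemia (final) in Albumax-supplemented RPMI 1640.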
HCV inh = qHTS Assay for Inhibitors of Hepatitis C Virus (HCV). Potency, µM (top dose mostly 41.8 µM), without a hit: top-dose activity change, negative = inhibition, usual class: inhibitors. Huh7.5.1 HCVcc-Cre infection, luciferase reporter, 44 h. actives 3.4% (n = 340,000)
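Reporter virus HCVcc-Cre (~0.5 moi) infects cells exposed to compound; seeding density 1,000 cells/well with 4 h settling beforehand. Luminescence, 15 sec read, taken 44 h post-infection following a 15 min RT substrate incubation.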
Pf growth 96h = Primary qHTS for delayed death inhibitors of the malarial parasite plastid, 96 hour incubation | actives 6.9% (n = 320,000) | Potency, µM (series often up to 28.7 µM), for the others: at the highest dose activity change, negative = inhibition, usual class: inhibitors | P. falciparum luciferase reporter growth, 96 h
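Two parasite generations (96 h, 37 C, 5% CO2) of compound exposure in infected erythrocytes (0.05% parasitemia, 2% hematocrit). Luciferase-reporter P. falciparum; decreased luminescence indicates inhibited growth, aimed at apicoplast-acting delayed death.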
An asterisk follows results filed as active; ? = inconclusive; · = no result shown; [ ] = remark or other dose. In the library only some 11% were active in any assay of this set; here they are far more common. The call rests on the fitted dose curve; in most records, active means well fitted curve in the direction sought with a large enough effect; inconclusive means small, poorly fitted or top-dose-only effect, or another doubt; inactive means no such curve, though single readings can be large; an effect the other way counts as inactive or inconclusive. Unless noted, on the % scale 0 is the no-effect control and ±100 the full control effect; potency means the concentration at half of the fitted maximal effect.

SMILES	AMA1 RON2 block	Pf growth 48h	HCV inh	Pf growth 96h
Cc1ccc(-c2nc(C(Cl)Cl)c3ccccc3n2)cc1	-4%	?	3.5µM*	?
CC1=C(C(=O)N(C)C)CC(CC(=O)NCCCCc2ccccc2)C(=O)N1Cc1ccc(F)cc1 (stereo unspecified)	4%	·	·	·
O=C(NCC(=O)N1CCc2ccccc2C1)c1ccccc1Cl	-4%	15%[0.00184 µM]	-16%	76%
O=P(c1ccccc1)(c1ccccc1)c1nc(-c2ccccc2)oc1N1CCOCC1	-10%	?	-12%	?
COc1ccc(NC(=O)c2cc(S(=O)(=O)N3CCc4ccccc43)cn2C)cc1	-11%	9.3µM*	-16%	-10%
COCCNc1nc(NCc2cccc(OC)c2)c2sc(-c3ccccc3)cc2n1	-8%	·	·	·
CCCCn1c(C)csc1=Nc1cccnc1	-9%	-1%	6%	?
CCCN1CCC(=O)N([C@H](CSc2ccc(OC)cc2)CC(C)C)CC1	-1%	?	19%	?
O=C(N/N=C/c1cccnc1)c1ccc(CN2c3cccc4cccc(c34)S2(=O)=O)cc1	12%	14%	?	?
Cc1ccc(NC(=O)Cn2c(=O)oc3ccccc32)c(C)c1	1%	-2%	20%	?
CC1=C(C(=O)OC2CCCCC2)C(c2ccc(F)cc2)NC(=O)N1 (stereo unspecified)	0%	4%	-9%	9.3µM*
Nc1nc2c(ncn2C2CCCC2)c(=O)[nH]1	5%	·	-4%	·
COc1ccc(OC)c(CCNC(=O)CS(=O)(=O)Cc2nc(-c3ccc(C)cc3)oc2C)c1	-3%	9%	3.5µM*	53%
S=C1SCN(CCc2ccccc2)CN1CCc1ccccc1	131%	·	·	·
CCN(CC)CCNC(=O)c1ccc(NC(=O)c2ccccc2-c2ccc(C(F)(F)F)cc2)cc1	56%	13µM*	?	9.3µM*
Cc1cccc2cc(CNCC3CCCO3)c(Cl)nc12 (stereo unspecified)	-9%	18%	3%	88%
O=C(O)c1ccc(Nc2nc(-c3ccccc3)nc3ccccc23)cc1	0%	?	-12%	24%
COc1cc(NC(=O)OCc2ccccc2)c2ncccc2c1	134%	·	14µM*	·
CCCNC(=O)c1ccc2nc(-c3ccccc3)c(-c3ccccc3)nc2c1	1%	5.2µM*	?	?
O=C(NNC(=S)NC(=O)c1cccnc1)c1ccc(Cl)cc1	91%	?	?	22%
CCOc1ccc(NC(=O)c2cc3ccccc3cc2O)cc1	-2%	1µM*	?	1.9µM*
COc1ccccc1NC(=O)NC1(C(=O)N2CCN(C)CC2)CCCCC1	0%	16%	7%	3%
CCc1nc2ccccc2c(C(=O)OCC(=O)Nc2cccc(S(=O)(=O)N3CCOCC3)c2)c1C	0%	?	11µM*	?
Cc1ccc(CSc2nc(N)cc(=O)[nH]2)cc1	-5%	·	-12%	26%
O=C(CNc1cccc(S(=O)(=O)N2CCCC2)c1)Nc1ccc(F)cc1F	-10%	8.3µM*	?	9.3µM*
SMILES	AMA1 RON2 block	Pf growth 48h	HCV inh	Pf growth 96h
C/C(N)=C(/C#N)C(=O)CSc1nc2scc(-c3ccccc3)c2c(=O)n1C	-5%	?	-13%	?
Cc1cc(N2C(=O)C3C4CCC(C4)C3C2=O)no1 (stereo unspecified)	?	21%	6%	76%
c1ccc(C2(N3CCCC3)CCCCC2)cc1	·	15µM*	·	13µM*
CC1(C)Cc2c(c(N3CCOCC3)nc3sc4c(=O)[nH]cnc4c23)CS1	20%	9%	?	-17%
COc1ccc(C(C(=O)NC2CCCCC2)N(C(=O)CCl)c2ccc(C)cc2)cc1 (stereo unspecified)	12%	-8%	0.56µM*	67%
O=C(NCc1nnc(SCC(=O)N2CCC(Cc3ccccc3)CC2)o1)c1ccccc1F	-5%	9%	?	13µM*
COc1ccc(C2=Nc3nc(-c4ccccc4)cn3C(c3ccc(OC)cc3)C2)cc1 (stereo unspecified)	14%	2.9µM*	-10%	?
Cc1nc2ccccc2c2oc(C(=O)NC3CC3)cc12	-10%	·	-29%	0%
COc1cc2ccccc2cc1C(=O)Nc1ccccc1Cl	33%	?	?	32%
Cc1cccc(N(Cc2cc3cc(C)ccc3[nH]c2=O)C(=O)c2cccs2)c1	5%	13µM*	?	7.4µM*
Cc1ccc(-c2csc(=Nc3cccnc3)n2CCCN2CCCC2=O)cc1C	-1%[2.32 µM]	?	?	12µM*
Cc1ccc2nc(NC(=O)c3ccc(S(=O)(=O)N4CCCc5ccccc54)cc3)sc2c1	15%	?	?	?
COc1ccc(CCN2C(=O)C(Oc3ccccc3C)C2c2ccc3c(c2)OCO3)cc1OC (stereo unspecified)	-14%	12µM*	?	58%
CC(C)C1CC(CCN2CCCCC2)(c2ccccc2)CCO1 (stereo unspecified)	-5%	19%	-37%	0%
CCCC[C@]12Cc3ccccc3[C@H](O1)C1=C(O2)C(=O)c2ccccc2C1=O	·	?	·	0.85µM*
CN(C)C(=O)c1ccc(NC(=O)c2cccc(S(=O)(=O)N3CCCc4ccccc43)c2)cc1	-1%	5.2µM*	?	9.3µM*
Cn1c(SCc2ccccc2)nc2ccsc2c1=O	-7%	?	10µM*	-170%
C=CCn1c(SCc2ccccc2C#N)nnc1-c1cc(Br)ccc1O	24%	2.3µM*	-8%	-1%
O=C(C1CCN(S(=O)(=O)c2ccccc2)CC1)N1CCN(Cc2ccc3c(c2)OCO3)CC1	7%	-9%	·	-26%
CN(Cc1ccccc1F)c1ncnc2sccc12	-3%	-2%	?	8%
COc1ccc(C(=O)C2CCCN(C(=O)c3csc(SC)n3)C2)cc1F (stereo unspecified)	4%	·	·	·
CC(=O)NCc1ccc(C(=O)COC(=O)COc2ccc(Cl)c(C)c2)s1	0%	·	1%	·
C=CCc1cccc(Cl)c1OCCCNC1CCCC1	-4%	?	10µM*	?
Cc1csc(SCC(=O)NC(C)c2ccccc2)n1 (stereo unspecified)	-2%	3%	-2%	?
CN(C)c1ccc2c(=O)cc[nH]c2c1	0%	·	·	·
CC(c1ccccc1)n1cncc1C(=O)O (stereo unspecified)	-9%	4%	15%	1.5µM*
Cc1ccc(C(=O)NCC(=O)NCCCc2ccccc2)cc1	-13%	5%	18%	4%
Cc1cc(NC(=O)CN2C(=O)NC(c3ccccc3)(c3ccc(C)c(C)c3)C2=O)no1 (stereo unspecified)	-1%	?	?	4.1µM*
Cc1cccc(C)c1NC(=O)C(c1ccc(C#N)cc1)n1c(=O)c(-c2ccco2)nc2ccccc21 (stereo unspecified)	0%	·	·	·

Source: PubChem (National Center for Advancing Translational Sciences (NCATS))
